Screening data from PubChem.
Arbovirus anti: antivirals against arbovirus infection, primary screen, cell-based, full library, 10K replicate subset; arbovirus infection cell-based antiviral screen; 200,000 compounds, 0.37% hits; AID 1251, 2008; inhibition, % at 10 µM; in the data active = inhibition above about 30%
Mcl1 Bid PPI: Mcl-1/Bid binding inhibitors, primary screen, biochemical, TR-FRET, 1536-well; TR-FRET Mcl-1/Bid-Dy647 peptide binding; inhibition, % at 21.7 µM; 220,000 compounds, 0.97% hits;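 active = compounds that cut the binding signal by more than half at the single screening dose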;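 note: His-tagged Mcl-1 with europium anti-His antibody binding Bid BH3 peptide; 0% = Mcl-1 plus peptide wells and 100% = peptide-only wells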
Target sequence (Q07820 whole entry, looked up): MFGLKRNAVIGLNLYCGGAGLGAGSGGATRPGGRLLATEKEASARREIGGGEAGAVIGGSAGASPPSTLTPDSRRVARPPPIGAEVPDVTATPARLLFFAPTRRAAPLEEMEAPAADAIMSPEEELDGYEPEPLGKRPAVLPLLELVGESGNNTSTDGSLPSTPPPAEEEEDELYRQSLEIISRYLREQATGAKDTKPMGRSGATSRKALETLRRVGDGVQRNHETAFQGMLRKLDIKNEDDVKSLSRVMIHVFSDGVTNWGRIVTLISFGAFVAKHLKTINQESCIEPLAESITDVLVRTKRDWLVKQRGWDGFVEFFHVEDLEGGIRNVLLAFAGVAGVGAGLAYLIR
14-3-3 Bad inh: inhibitors of 14-3-3 zeta/Bad binding, primary screen, biochemical, TR-FRET, bovine 14-3-3 zeta | TR-FRET 14-3-3zeta/Dy647-pBad peptide displacement, 1 h | inhibition, % at 21.7 µM | 220,000 compounds, 0.71% hits;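 active = inhibition above about 70%, limit read from the data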;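 note: 0% = full 14-3-3 plus peptide FRET controls and 100% = background without 14-3-3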
Target sequence (P63103 whole entry, looked up): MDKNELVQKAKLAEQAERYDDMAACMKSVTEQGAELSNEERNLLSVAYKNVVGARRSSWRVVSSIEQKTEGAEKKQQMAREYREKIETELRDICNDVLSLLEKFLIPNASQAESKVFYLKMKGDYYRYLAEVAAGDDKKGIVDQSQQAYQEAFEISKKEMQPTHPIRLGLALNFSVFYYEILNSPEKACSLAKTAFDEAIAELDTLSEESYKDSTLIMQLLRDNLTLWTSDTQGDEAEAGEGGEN
Mcl1-Noxa inh: Mcl-1/Noxa binding inhibitors, primary screen, biochemical, TR-FRET, 1536-well. AID 1022, 2008. TR-FRET Mcl-1/Noxa peptide binding, 2 h. 220,000 compounds, 1.5% hits. inhibition, % at 21.7 µM;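 active = compounds that cut the protein-peptide binding signal by more than 50% relative to plate controls in a single-dose test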;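 note: His-tagged Mcl-1 with rhodamine Noxa BH3 peptide and terbium anti-His antibody; 0% = Mcl-1 plus Noxa peptide wells and 100% = peptide-only wells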
Bim-Mcl-1: inhibitors of Bim peptide binding to Mcl-1, primary screen, biochemical, bead-based flow cytometry, multiplex | Bim peptide-Mcl-1 binding | inhibition, % at 10 µM | 190,000 compounds, 0.1% hits; in the data active = inhibition above about 40%;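 note: 0% = no compound tracer wells and 100% = peptide blocker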
* marks the source's active call; other numbers are inactive results; x = no result shown; [ ] = remark or other dose. A selection: hits, their analogues and other compounds. The true share with any hit is near 3%.

SMILES | Arbovirus anti | Mcl1 Bid PPI | 14-3-3 Bad inh | Mcl1-Noxa inh | Bim-Mcl-1
Cc1[nH]nc2c1-c1nc3ccccc3nc1C(C)(C)C2 | 33.3* | 15.4 | 27.2 | 19.8 | 0.0
COc1ccc(C(=O)Nc2nnc(Cc3cccs3)s2)cc1OC | -17.2 | -12.4 | 2.3 | -6.3 | -4.0
CCOc1ccc(NC(=S)N(CC)Cc2ccccc2)cc1 | 2.9 | -34.4 | -12.1 | 22.4 | 0.0
Cc1cc(NC(=O)c2ccoc2C)no1 | -1.2 | -13.9 | -1.7 | 21.3 | 0.0
CC1=Nc2cccc([N+](=O)[O-])c2NC(=O)C1 | 2.8 | -8.5 | 4.8 | 17.0 | -3.0
COc1ccc(OC)c(/C=N\NC(=O)CSc2nnc(CCCc3ccc(OC)c(C)c3)o2)c1 | -12.6 | -9.8 | -4.5 | -1.3 | -4.0
CCCCCCn1c(=O)c(Cc2ccccc2)c(O)c2ccccc21 | 10.4 | -13.7 | -18.0 | 13.3 | -4.0
COC(=O)c1cc(O)cc(OC)c1Oc1cc(C)cc(O)c1C(=O)O | x | -97.7 | 61.9 | 85.0* | x
Cc1cccc(OCC(=O)N/N=C/c2cc([N+](=O)[O-])ccc2N2CCOCC2)c1 | -4.3 | -24.7 | -8.7 | 4.1 | -5.0
Cc1ccc(C(=O)Nc2ccccc2SCC2CSc3nc4ccccc4c(=O)n32)cc1 (centres undefined) | 41.8* | 52.8* | -3.0 | 5.8 | -1.0
O=C(N/N=C/c1ccccc1F)c1ccc(COc2ccccc2Cl)o1 | 1.7 | -11.3 | -19.0 | 15.1 | -5.0
CCCS(=O)(=O)N1CCN(CC2CC=CCC2)CC1 (centres undefined) | 5.1 | 28.6 | 73.1* | 15.7 | -1.0
O=C(Nc1cc(C(F)(F)F)ccc1N1CCOCC1)c1ccccc1F | -6.0 | -20.4 | 72.8* | -0.3 | -2.0
COc1ccc(N(C(=O)CS(=O)CC(=O)Nc2ccc(F)cc2)C(C(=O)NC2CCCCC2)c2cccs2)cc1 (centres undefined) | -11.2 | 61.5* | 38.7 | -80.9 | -2.0
COc1cccc(NC(=O)c2cc([N+](=O)[O-])ccc2NCc2cccnc2)c1 | -10.9 | -15.0 | -10.9 | 2.1 | -7.0
COC(c1ccccc1)c1nnc(CCC(=O)NCCC(C)C)o1 (centres undefined) | 3.2 | -8.7 | -6.6 | 8.6 | 2.0
O=C1C=CC(=O)N1c1ccc(Sc2ccc([N+](=O)[O-])cc2)cc1 | x | 39.7 | 23.2 | 72.9* | x
COc1ccc(C(=O)CSc2nnc(CN3CCCCC3)n2-c2ccc(F)cc2)cc1OC | 6.2 | -6.3 | 5.8 | 3.2 | -7.0
CN(C)CCCOc1ccc(Cl)cc1Br | -6.0 | 53.4* | 7.2 | 30.3 | -4.0
CN(C)CCNC(=O)/C(=C/c1ccc(-c2cccc(Cl)c2)o1)NC(=O)c1ccccc1 | -38.6 | -1.2 | 0.7 | 6.1 | -5.0
CC(CNc1ccccc1O)C(=O)O (centres undefined) | 0.4 | -110.7 | -8.4 | 31.6 | -1.0
CCOC(=O)C1CCCN(c2ccc(NC(=O)c3snc4c(=O)[nH]cnc34)cc2)C1 (centres undefined) | 25.8 | -60.2 | 11.8 | 63.4* | -3.0
CC1CC(C)CN(CCCNC(=O)Cc2c(C(=O)O)n(C)c3ccccc23)C1 (centres undefined) | 6.6 | -1.3 | -9.7 | 7.8 | 0.0
N/C(=N\OC(=O)C1CC1)c1ccc([N+](=O)[O-])s1 | x | -0.6 | -1.8 | -26.2 | x
CC(C)(CNC(=O)COc1ccccc1Cc1ccccc1)N1CCOCC1 | -7.6 | 3.8 | -0.8 | 11.2 | 0.0
SMILES | Arbovirus anti | Mcl1 Bid PPI | 14-3-3 Bad inh | Mcl1-Noxa inh | Bim-Mcl-1
O=C(O)c1ccccc1Nc1ccc([N+](=O)[O-])cc1 | 37.1* | -7.0 | 1.7 | -4.8 | -4.0
CC(C)Cn1c(N)c(C(=O)COC(=O)c2ccccc2Cl)c(=O)n(C)c1=O | 14.7 | -8.6 | 0.4 | 61.3* | 0.0
Cc1ccc(S(=O)(=O)N2c3ccccc3-c3c(ssc3=S)C2(C)C)cc1 | -11.9 | -53.9 | -15.4 | 12.7 | 1.0
C=CCSC1=N/C(=C\C=C\c2ccco2)C(=O)S1 | -9.5 | 31.9 | 10.0 | 75.8* | -6.0
O=C(NC(Cc1ccccc1)C(=O)O)c1ccc(S(=O)(=O)N2CCCCC2)cc1 (centres undefined) | 0.1 | 99.2* | -4.2 | 17.6 | 2.0
N#CC(C#N)=Cc1cc2ccccc2nc1N1CCCCC1 | 32.0* | -14.3 | -19.0 | -3.5 | 1.0
O=C(CC1Sc2ccccc2NC1=O)OCc1cc(=O)oc2cc(O)ccc12 (centres undefined) | 7.8 | -95.9 | -14.5 | 95.0* | -2.0
Cc1ccc([N+](=O)[O-])cc1NC(=O)Cc1ccc(F)cc1 | -3.1 | 18.4 | -21.9 | -1.4 | -3.0
CC(C)(C)c1c(Cl)c(O)c(-c2ccccc2)c(=O)n1-c1ccccc1 | 84.4* | 86.1* | 79.5* | 35.5 | -2.0
Cc1cccc(-n2c(N)c(C(=O)NCCN3CCOCC3)c3nc4ccccc4nc32)c1 | -2.1 | 8.2 | 70.7* | 23.1 | -2.0
COc1ccc(NC(=O)COC(=O)c2ccc([N+](=O)[O-])o2)cc1Cl | 12.9 | -28.1 | -1.5 | -0.1 | 0.0
CCn1c(=O)cc(SCC(=O)NCc2ccccn2)c2ccccc21 | -7.0 | -1.5 | -11.2 | -5.5 | 0.0
O=C(Nc1ccc([N+](=O)[O-])cc1)c1cc(-c2ccccn2)nc2c(Cl)cccc12 | -8.2 | 42.4 | 70.7* | 48.7 | 5.0
COC(=O)c1c(NC(=S)Nc2ccc(CC(=O)O)cc2)sc(C)c1C | 0.8 | -81.2 | -16.7 | 72.2* | -5.0
O=C(O)c1ccc(CNCc2c(Cl)cccc2Cl)cc1 | -3.1 | -9.6 | 6.1 | 29.2 | -8.0
Cc1ccccc1COCCN1CCN(S(=O)(=O)c2ccccc2)CCC1=O | x | -16.4 | -2.6 | 0.1 | x
COc1cc2c(cc1OC)C(C)N(S(=O)(=O)c1cn(C)c(C)n1)CC2 (centres undefined) | x | 1.1 | -0.8 | -7.1 | x
CC1=NOC(=O)/C1=C\c1ccc(-c2cc(Cl)ccc2Cl)o1 | -42.2 | 40.6 | 16.3 | 53.3* | -3.0
COC(=O)c1ccc(Oc2nc(SC)nc(N(C)C)n2)cc1 | x | -1.1 | 4.5 | -5.6 | x
O=C1N/C(=C/c2ccc(Br)cc2)C(O)=C1C=NCc1ccccc1 | -30.8 | 53.7* | 15.2 | 22.6 | -3.0
Cc1ccc(SCc2nc3ccccc3[nH]2)cc1 | 5.3 | -61.6 | -8.5 | -77.7 | -1.0
O=C(CSc1nnc(-c2cccnc2)n1C1CCCCC1)NC1CCCC1 | 7.5 | -26.1 | -7.5 | 56.4* | -3.0
CCC1(O)CC(C(=O)OC)=NN1C(=O)c1ccccc1 (centres undefined) | 6.0 | -10.7 | -13.4 | 64.2* | -2.0
c1ccc(Nc2ccccn2)cc1 | 0.4 | 6.6 | 1.8 | 12.6 | 0.0
O=C1C2C3C=CC(C2C(=O)N1CCCO)C1C2C(=O)N(CCCO)C(=O)C2C31 (centres undefined) | 5.1 | 62.9* | -5.7 | -3.6 | 1.0
